# Experimental data taken from PubChem BioAssay AID1159580 (chemical genetic matrix, 2015).
# Among all 5,500 compounds or so, about 2,000 (36%) were called active. Not shown: some 18% with an inconclusive outcome. Some of the results follow. A number with no mark means an inactive call. Rule as the data show it: active = normalized growth mostly below about 0.91 (no sharp cut-off); inconclusive = no clear call, values can overlap the other calls; inactive = mostly above about 0.92.
# Experiment: chemical genetic growth profiling, strain panel (AID 1159580);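 also: tested at 20 µM; growth read once vehicle control cultures reached saturation at 30 °C; 1 = growth at the plate median or of vehicle wells; lower values mean less growth of the strain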
# Settings: growth OD
# [1] = S. cerevisiae deletion strains, locus YAL013W, strain DEP1, hits give low values
# [2] = S. cerevisiae deletion strains, locus YBR229C, strain ROT2, hits give low values
# [3] = S. cerevisiae deletion strains, locus YDL101C, strain DUN1, hits give low values
# [4] = S. cerevisiae deletion strains, locus YDL134C, strain PPH21, hits give low values
# [5] = S. cerevisiae deletion strains, locus YDR150W, strain NUM1, hits give low values
# [6] = S. cerevisiae deletion strains, locus YEL061C, strain CIN8, hits give low values
# [7] = S. cerevisiae deletion strains, locus YGR078C, strain PAC10, hits give low values
# [8] = S. cerevisiae deletion strains, locus YHR030C, strain SLT2, hits give low values
# [9] = S. cerevisiae deletion strains, locus YJR043C, strain POL32, hits give low values
# [10] = S. cerevisiae deletion strains, locus YJR075W, strain HOC1, hits give low values
# [11] = S. cerevisiae deletion strains, locus YKL190W, strain CNB1, hits give low values
# [12] = S. cerevisiae deletion strains, locus YLR039C, strain RIC1, hits give low values
# [13] = S. cerevisiae deletion strains, locus YLR262C, strain YPT6, hits give low values
# [14] = S. cerevisiae deletion strains, locus YMR263W, strain SAP30, hits give low values
# [15] = S. cerevisiae deletion strains, locus YMR307W, strain GAS1, hits give low values
# [16] = S. cerevisiae deletion strains, locus YNL153C, strain GIM3, hits give low values
# [17] = S. cerevisiae deletion strains, locus YNL322C, strain KRE1, hits give low values
# [18] = S. cerevisiae deletion strains, locus YOL006C, strain TOP1, hits give low values
# [19] = S. cerevisiae deletion strains, locus YPL055C, strain LGE1, hits give low values
# [20] = S. cerevisiae deletion strains, locus YPL241C, strain CIN2, hits give low values
# [21] = S. cerevisiae strains, strain wild type, hits give low values
# [22] = S. cerevisiae deletion strains, locus YHR087W, strain rtc3, hits give low values
# [23] = S. cerevisiae deletion strains, locus YJL187C, strain SWE1, hits give low values
# [24] = S. cerevisiae deletion strains, locus YLR058C, strain SHM2 (second series), hits give low values
# [25] = S. cerevisiae deletion strains, locus YLR085C, strain ARP6, hits give low values
# [26] = S. cerevisiae deletion strains, locus YML094W, strain GIM5, hits give low values
# [27] = S. cerevisiae deletion strains, locus YMR219W, strain ESC1, hits give low values
# [28] = S. cerevisiae deletion strains, locus YNL298W, strain CLA4 (second series), hits give low values
# [29] = S. cerevisiae deletion strains, locus YNR030W, strain Alg12, hits give low values
# [30] = S. cerevisiae deletion strains, locus YPR135W, strain CTF4, hits give low values
smiles,measurement,setting,value
CCN1C[C@]2(C)CC[C@H](OC)[C@]34C2[C@H](O)[C@]2(OCO[C@@]25C[C@H](OC)[C@H]2C[C@]3(O)C5[C@H]2O)C14,normalized growth,[1],0.998
same,normalized growth,"S. cerevisiae deletion strains, locus YBR021W, strain FUR4, hits give low values",1.01
same,normalized growth,[2],1.01
same,normalized growth,"S. cerevisiae deletion strains, locus YCL029C, strain bik1, hits give low values",1.01
same,normalized growth,"S. cerevisiae deletion strains, locus YDL035C, strain GPR1, hits give low values",1.03
same,normalized growth,"S. cerevisiae deletion strains, locus YDL074C, strain BRE1, hits give low values",1.04
same,normalized growth,[3],1.01
same,normalized growth,[4],1.01
same,normalized growth,"S. cerevisiae deletion strains, locus YDL185W, strain tfp1, hits give low values",1
same,normalized growth,"S. cerevisiae deletion strains, locus YDL192W, strain arf1, hits give low values",1.01
same,normalized growth,"S. cerevisiae deletion strains, locus YDR101C, strain arx1, hits give low values",0.995
same,normalized growth,[5],0.988
same,normalized growth,"S. cerevisiae deletion strains, locus YDR162C, strain NBP2, hits give low values",0.992
same,normalized growth,"S. cerevisiae deletion strains, locus YDR318W, strain mcm21, hits give low values",1.01
same,normalized growth,"S. cerevisiae deletion strains, locus YDR388W, hits give low values",1.01
same,normalized growth,"S. cerevisiae deletion strains, locus YDR502C, strain sam2, hits give low values",0.998
same,normalized growth,[6],0.994
same,normalized growth,"S. cerevisiae deletion strains, locus YER110C, hits give low values",1.01
same,normalized growth,"S. cerevisiae deletion strains, locus YER155C, strain BEM2, hits give low values",0.981
same,normalized growth,"S. cerevisiae deletion strains, locus YER167W, strain BCK2, hits give low values",1
same,normalized growth,"S. cerevisiae deletion strains, locus YGL078C, strain dbp3, hits give low values",0.998
same,normalized growth,"S. cerevisiae deletion strains, locus YGL086W, strain mad1, hits give low values",1
same,normalized growth,"S. cerevisiae deletion strains, locus YGL248W, strain PDE1, hits give low values",1
same,normalized growth,[7],1.03
same,normalized growth,"S. cerevisiae deletion strains, locus YGR135W, strain pre9, hits give low values",1.01
same,normalized growth,"S. cerevisiae deletion strains, locus YGR229C, strain SMI1, hits give low values",0.999
same,normalized growth,"S. cerevisiae deletion strains, locus YGR252W, strain gcn5, hits give low values",1.02
same,normalized growth,[8],0.999
same,normalized growth,"S. cerevisiae deletion strains, locus YHR079C, strain IRE1 (second series), hits give low values",1.01
same,normalized growth,"S. cerevisiae deletion strains, locus YHR094C, strain hxt1, hits give low values",1
same,normalized growth,"S. cerevisiae deletion strains, locus YHR129C, strain ARP1, hits give low values",1
same,normalized growth,"S. cerevisiae deletion strains, locus YHR200W, strain rpn10, hits give low values",1
same,normalized growth,"S. cerevisiae deletion strains, locus YIL066C, strain RNR3, hits give low values",1
same,normalized growth,"S. cerevisiae deletion strains, locus YIL073C, strain SPO22, hits give low values",1
same,normalized growth,"S. cerevisiae deletion strains, locus YIL125W, strain kgd1, hits give low values",1
same,normalized growth,"S. cerevisiae deletion strains, locus YIR030C, strain dcg1, hits give low values",1
same,normalized growth,"S. cerevisiae deletion strains, locus YJL095W, strain BCK1, hits give low values",1.04
same,normalized growth,"S. cerevisiae deletion strains, locus YJL134W, strain LCB3, hits give low values",0.999
same,normalized growth,"S. cerevisiae deletion strains, locus YJL168C, strain set2, hits give low values",1.01
same,normalized growth,"S. cerevisiae deletion strains, locus YJL187C, strain SWE1 (second series), hits give low values",1.01
same,normalized growth,[9],1.01
same,normalized growth,[10],1
same,normalized growth,"S. cerevisiae deletion strains, locus YKL009W, strain mrt4, hits give low values",1.02
same,normalized growth,"S. cerevisiae deletion strains, locus YKL068W, hits give low values",0.991
same,normalized growth,"S. cerevisiae deletion strains, locus YKL085W, strain MDH1 (second series), hits give low values",0.999
same,normalized growth,"S. cerevisiae deletion strains, locus YKL085W, strain MDH1, hits give low values",0.999
same,normalized growth,[11],0.967
same,normalized growth,"S. cerevisiae deletion strains, locus YKR001C, strain vps1, hits give low values",1.01
same,normalized growth,[12],1.03
same,normalized growth,"S. cerevisiae deletion strains, locus YLR058C, strain SHM2, hits give low values",1.01
same,normalized growth,"S. cerevisiae deletion strains, locus YLR102C, strain apc9, hits give low values",1
same,normalized growth,[13],1.03
same,normalized growth,"S. cerevisiae deletion strains, locus YLR268W, strain sec22, hits give low values",1.02
same,normalized growth,"S. cerevisiae deletion strains, locus YLR330W, strain CHS5, hits give low values",1.01
same,normalized growth,"S. cerevisiae deletion strains, locus YLR342W, strain FKS1 (second series), hits give low values",1.03
same,normalized growth,"S. cerevisiae deletion strains, locus YLR371W, strain rom2, hits give low values",1
same,normalized growth,"S. cerevisiae deletion strains, locus YLR418C, strain cdc73, hits give low values",1.04
same,normalized growth,"S. cerevisiae deletion strains, locus YML016C, strain PPZ1, hits give low values",1
same,normalized growth,"S. cerevisiae deletion strains, locus YML032C, strain rad52, hits give low values",1
same,normalized growth,"S. cerevisiae deletion strains, locus YML124C, strain tub3, hits give low values",1
same,normalized growth,"S. cerevisiae deletion strains, locus YMR078C, strain ctf18, hits give low values",1.01
same,normalized growth,"S. cerevisiae deletion strains, locus YMR223W, strain ubp8, hits give low values",0.998
same,normalized growth,[14],0.998
same,normalized growth,[15],1.07
same,normalized growth,"S. cerevisiae deletion strains, locus YNL067W, strain RPL9B, hits give low values",0.995
same,normalized growth,"S. cerevisiae deletion strains, locus YNL128W, strain TEP1, hits give low values",1
same,normalized growth,[16],1
same,normalized growth,"S. cerevisiae deletion strains, locus YNL233W, strain BNI4, hits give low values",1.01
same,normalized growth,"S. cerevisiae deletion strains, locus YNL250W, strain rad50, hits give low values",0.999
same,normalized growth,"S. cerevisiae deletion strains, locus YNL271C, strain bni1, hits give low values",1.01
same,normalized growth,"S. cerevisiae deletion strains, locus YNL298W, strain CLA4, hits give low values",1
same,normalized growth,"S. cerevisiae deletion strains, locus YNL307C, strain MCK1, hits give low values",1.02
same,normalized growth,[17],1
same,normalized growth,"S. cerevisiae deletion strains, locus YNR052C, strain pop2, hits give low values",1.01
same,normalized growth,[18],1.02
same,normalized growth,"S. cerevisiae deletion strains, locus YOL012C, strain htz1",1.33
same,normalized growth,"S. cerevisiae deletion strains, locus YOL147C, strain pex11, hits give low values",1.01
same,normalized growth,"S. cerevisiae deletion strains, locus YOR061W, strain CKA2, hits give low values",1.01
same,normalized growth,"S. cerevisiae deletion strains, locus YOR069W, strain VPS5, hits give low values",1
same,normalized growth,"S. cerevisiae deletion strains, locus YOR136W, strain idh2, hits give low values",1.01
same,normalized growth,"S. cerevisiae deletion strains, locus YOR144C, strain elg1, hits give low values",1.01
same,normalized growth,"S. cerevisiae deletion strains, locus YOR184W, strain ser1, hits give low values",1.03
same,normalized growth,"S. cerevisiae deletion strains, locus YOR316C, strain cot1, hits give low values",1
same,normalized growth,[19],0.987
same,normalized growth,[20],0.998
same,normalized growth,"S. cerevisiae deletion strains, locus YPR119W, strain clb2, hits give low values",1
same,normalized growth,"S. cerevisiae deletion strains, locus YPR141C, strain kar3, hits give low values",1
same,normalized growth,"S. cerevisiae deletion strains, locus YPR163C, strain tif3, hits give low values",1.02
same,normalized growth,"S. cerevisiae deletion strains, locus YPR167C, strain met16, hits give low values",1.01
same,normalized growth,"S. cerevisiae deletion strains, strain wtn01, hits give low values",1
same,normalized growth,[21],0.987
S=c1nccc(-c2ccc(Cl)cc2)[nH]1,normalized growth,[1],0.881 (active)
same,normalized growth,[2],0.861 (active)
same,normalized growth,"S. cerevisiae deletion strains, locus YCL061C, strain MRC1, hits give low values",0.84 (active)
same,normalized growth,[3],0.844 (active)
same,normalized growth,[4],0.882 (active)
same,normalized growth,[5],1.04
same,normalized growth,[6],0.904 (active)
same,normalized growth,[7],0.831 (active)
same,normalized growth,[8],0.722
same,normalized growth,[22],0.912
same,normalized growth,[23],0.969
same,normalized growth,[9],0.818 (active)
same,normalized growth,[10],0.949
same,normalized growth,[11],0.849 (active)
same,normalized growth,[12],1.01
same,normalized growth,[24],0.957
same,normalized growth,[25],0.413 (active)
same,normalized growth,[13],1.05
same,normalized growth,[26],0.879
same,normalized growth,[27],0.918 (active)
same,normalized growth,[16],0.895 (active)
same,normalized growth,[28],0.76 (active)
same,normalized growth,[17],0.988
same,normalized growth,[29],0.694 (active)
same,normalized growth,[18],0.36 (active)
same,normalized growth,[19],0.631 (active)
same,normalized growth,[20],0.748 (active)
same,normalized growth,[30],0.554 (active)
same,normalized growth,[21],0.882 (active)
COC(=O)CSc1ncnc2c(C)csc12,normalized growth,[1],0.989
same,normalized growth,[2],0.998
same,normalized growth,[3],0.959
same,normalized growth,[4],0.973
same,normalized growth,[5],0.948
same,normalized growth,[6],0.978
same,normalized growth,[7],0.988
same,normalized growth,[8],0.802
same,normalized growth,[22],0.998
same,normalized growth,[9],0.973
same,normalized growth,[10],0.974
same,normalized growth,[12],0.958
same,normalized growth,[24],0.995
same,normalized growth,[25],0.9
same,normalized growth,[13],0.985
same,normalized growth,[26],0.949
same,normalized growth,[27],1
same,normalized growth,[14],0.981
same,normalized growth,[15],0.903
same,normalized growth,[16],0.994
same,normalized growth,[28],0.945
same,normalized growth,[17],1
same,normalized growth,[29],0.981
same,normalized growth,[19],0.953
same,normalized growth,[20],0.986
same,normalized growth,[30],0.818
COC(=O)CSc1nc2ccc(Cl)cc2s1,normalized growth,[1],0.964
same,normalized growth,[2],0.932
same,normalized growth,[3],0.906
same,normalized growth,[5],1.02
same,normalized growth,[6],0.96
same,normalized growth,[7],0.958
same,normalized growth,[8],0.491 (active)
same,normalized growth,[22],0.942
same,normalized growth,[23],0.949
same,normalized growth,[9],0.977
same,normalized growth,[10],0.955
same,normalized growth,[12],0.842
same,normalized growth,[24],0.932 (active)
same,normalized growth,[25],0.744 (active)
same,normalized growth,[13],0.891
same,normalized growth,[26],0.901
same,normalized growth,[27],0.962
same,normalized growth,[14],1
same,normalized growth,[15],1.15
same,normalized growth,[16],0.962
same,normalized growth,[28],0.877
same,normalized growth,[17],0.959
same,normalized growth,[29],0.975
same,normalized growth,[19],0.92
same,normalized growth,[20],1.18 [resistant] (active)
same,normalized growth,[30],0.685
